{"source": "the OligoGym collection"}
{"molecular_target": "TRIM23", "test": "pooled miR-30 sensor sort-seq; sequence = guide strand", "conditions": "shRNA"}
{"sequence": "TAAAATTGATGCTCGGATCTGA", "sensor-assay potency score (higher = more potent)": 0.781}
{"sequence": "TATGCACACAAACTACACCTGT", "sensor-assay potency score (higher = more potent)": -0.275}
{"sequence": "TAAGCTCGAATACATGACCGGG", "sensor-assay potency score (higher = more potent)": -0.886}
{"sequence": "TAGTTTGACAACCTTCTTCCAA", "sensor-assay potency score (higher = more potent)": -0.272}
{"sequence": "TTTCCGTTAACAACTTTGCAAG", "sensor-assay potency score (higher = more potent)": -1.22}
{"sequence": "TGCAACTTCTGTAAACTGCTGC", "sensor-assay potency score (higher = more potent)": 0.44}
{"molecular_target": "TRIM25", "test": "pooled miR-30 sensor sort-seq; sequence = guide strand", "conditions": "shRNA"}
{"sequence": "TTGTTGTAGCTGCTCCACCTTT", "sensor-assay potency score (higher = more potent)": -0.889}
{"sequence": "TTGAGTTCGGATGTGAGCTGGT", "sensor-assay potency score (higher = more potent)": 0.643}
{"sequence": "TATAGCACTCTGACAGAGCCAC", "sensor-assay potency score (higher = more potent)": -0.415}
{"sequence": "TTGTTTTAAATCCACTAACTGT", "sensor-assay potency score (higher = more potent)": -0.521}
{"sequence": "TTGAGAGATGTTGAGTTCGGAT", "sensor-assay potency score (higher = more potent)": -0.803}
{"sequence": "TTTAATGTAATACTCCAGGAGC", "sensor-assay potency score (higher = more potent)": -0.733}
{"sequence": "TTGTGCTGGGAACATTTGCGGC", "sensor-assay potency score (higher = more potent)": -1.66}
{"sequence": "TAAATCCACTAACTGTTCCGGG", "sensor-assay potency score (higher = more potent)": -0.339}
{"sequence": "TTTCCGTGTATTCTTGTTGTAG", "sensor-assay potency score (higher = more potent)": -0.308}
{"sequence": "TTTATCTTCCTTGTCGAGGTGG", "sensor-assay potency score (higher = more potent)": 0.408}
{"sequence": "TTGAGGTCTATGGTGCTCTGGT", "sensor-assay potency score (higher = more potent)": -0.448}
{"sequence": "TAAATGGTGTCAAACTTGCTGT", "sensor-assay potency score (higher = more potent)": -0.555}
{"molecular_target": "TRIM2", "test": "pooled miR-30 sensor sort-seq; sequence = guide strand", "conditions": "shRNA"}
{"sequence": "TAAAATTCCATCACATTCCCAT", "sensor-assay potency score (higher = more potent)": 0.363}
{"sequence": "TTGTCTTAAATTTCCCATCGGA", "sensor-assay potency score (higher = more potent)": 0.291}
{"sequence": "TTCCATTTGTAGATGCAGCTAC", "sensor-assay potency score (higher = more potent)": 0.668}
{"sequence": "TATTGCTATTTACAGCTGCAAA", "sensor-assay potency score (higher = more potent)": -1.54}
{"sequence": "TTTTTGTCTTAAATTTCCCATC", "sensor-assay potency score (higher = more potent)": -1.5}
{"sequence": "TAGAGTCTCAGAGACAGGGTAA", "sensor-assay potency score (higher = more potent)": -0.389}
{"sequence": "TTTCATTGTAGACTAAAGCATC", "sensor-assay potency score (higher = more potent)": -0.921}
{"sequence": "TTTCCAGTGCTGTACATGCTTG", "sensor-assay potency score (higher = more potent)": -1.12}
{"sequence": "ATCACTTTCAGCTTAAACGGGC", "sensor-assay potency score (higher = more potent)": -0.591}
{"sequence": "TTCCATTTGAATCCACTGCTAC", "sensor-assay potency score (higher = more potent)": -0.305}
{"sequence": "TTAATTGAAAGTTTCATTGTAG", "sensor-assay potency score (higher = more potent)": 0.799}
{"sequence": "TTGAATCCACTGCTACACCTGT", "sensor-assay potency score (higher = more potent)": -0.182}
{"molecular_target": "TRIM38", "test": "pooled miR-30 sensor sort-seq; sequence = guide strand", "conditions": "shRNA"}
{"sequence": "TTCTTGATCCGTCTCTTTGAGG", "sensor-assay potency score (higher = more potent)": -1.24}
{"sequence": "TTAGTTATTCGCATTGCTGTGG", "sensor-assay potency score (higher = more potent)": 0.226}
{"sequence": "TAAACCTGGAAATAGGGCCGGA", "sensor-assay potency score (higher = more potent)": -0.714}
{"sequence": "TTTCCATTTAGTTATTCGCATT", "sensor-assay potency score (higher = more potent)": -1.66}
{"sequence": "TTAACATTTTCTTCACATCGAA", "sensor-assay potency score (higher = more potent)": -0.794}
{"sequence": "TTCACATCGAAGTAAAGCTTGG", "sensor-assay potency score (higher = more potent)": -0.536}
{"sequence": "TATAAAAGGATACAACTCCGGC", "sensor-assay potency score (higher = more potent)": -0.57}
{"sequence": "TACGTCTTCAACAAGAGCTGTG", "sensor-assay potency score (higher = more potent)": -0.0393}
{"sequence": "TCTGTCTTCAAGTTGCTTCAGT", "sensor-assay potency score (higher = more potent)": 0.253}
{"sequence": "TAACATTTTCTTCACATCGAAG", "sensor-assay potency score (higher = more potent)": -1.18}
